From PubChem BioAssay (NCATS) come the findings set out here.

Each structure is given as a SMILES string. Results filed as inconclusive are left out. A call without a number means that no potency is given here. Active and inactive are the calls of the source. Calls follow the shape of the dose curve; as a rule, active = well fitted inhibition curve with a large enough effect; inconclusive = small, poorly fitted or top-dose-only effect; inactive = flat fitted curve, though single readings scatter.
Potency is read from the fitted curve at half-maximal effect.

This experiment is described as follows: P-glycoprotein substrates identified in KB-8-5-11 adenocarcinoma cell line, qHTS therapeutic library screen (AID 1346987). Also: nearly all actives have a fitted effect of over 65% in size. Particulars: KB-8-5-11 (P-gp overexpressing) viability, CellTiter-Glo, 72 h; series mostly up to 44.5 µM. Summed up:
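KB-8-5-11: colchicine-selected sub-line of KB-3-1 over-expressing P-gp; assay medium lacked colchicine. 72 h drug exposure at 37 degree C, CellTiter-Glo.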
For the compound `OC/C=C/C=C/[C@H]1Cc2cc(O)cc(O)c2O1`, the Potency entry was “inactive”.
For the compound `CC(=O)NC1C(OC(C)(C)C2CCC3(C)C=C(C4CCC5C4(C)CC(O)C4OC(C(C)(C)O)CCC45C)CCC3O2)OC(CO)C(O)C1O` (stereo not drawn), the Potency result was “inactive”.
As to `COc1cccc(C(=O)N2CCN(C(=O)COc3cccc(C)c3)CC2)c1OC`, the Potency was 23100 nM (active).
The same measure, in the same setting: in the case of `C=C1CN(Cc2ccc(C(=O)Nc3ccccc3N)cc2)C(=O)c2ccccc21` it was 1300 nM (active); in that of `C=C(CCC1=C(C)[C@H]2[C@H](CC3[C@@H]4CC=C5C[C@@H](O)C[C@@H](O)[C@]5(C)C4[C@H](O)C[C@@]32C)O1)CO[C@@H]1O[C@H](CO)[C@@H](O)[C@H](O)[C@H]1O` (stereo partly drawn), 1530 nM (active).
Consider `C=CC1(C)C=C2CCC3C(C)(C)C(O[C@@H]4O[C@@H](CO)[C@H](O)[C@H]4O)CCC3(C)C2CC1O[C@@H]1O[C@H](C)[C@H](O)[C@H](O)[C@H]1O` (stereo partly drawn), for which the Potency result was “inactive”.
`COc1cc(Br)c(Nc2nc(-c3c(C)nc4ncccn34)cs2)c(Br)c1`: the Potency is 2310 nM (active).
With `CN1c2ccccc2C(=O)N2CCC3c4ccccc4NC3C21` (stereo not drawn), the Potency is 2020 nM (active).
On the same count and under the same terms, then `COc1ncc2cc(C(=O)Nc3cc(C(=O)NCc4cccc(Cl)c4)ccc3Cl)c(=O)[nH]c2n1`, with 5800 nM (active).
The same measure, in the same setting: then `Cc1cccc(-c2[nH]c(Cc3cccc(C(N)=O)c3)nc2-c2ccc3nccnc3c2)n1`, with “inactive”.
`C[C@@H]1O[C@@H](O[C@H]2[C@H](O)[C@@H](C(=O)O)O[C@@H](O[C@H]3CC[C@@]4(C)C(CC[C@]5(C)C4CC=C4C6CC(C)(C)CC[C@]6(C(=O)O)CC[C@]45C)C3(C)C)[C@@H]2O[C@@H]2OC[C@@H](O)[C@H](O)[C@H]2O)[C@H](O)[C@H](O)[C@H]1O` (stereo partly drawn): the outcome is “inactive [at 9.29 µM]”.
As for `COc1cc(N)c(Cl)cc1C(=O)NC[C@@H]1CCN2CCC[C@@H]12`, the Potency result is “inactive”.
The same measure, in the same setting: in the case of `CC1CCC2C(C(=O)O)=COC(O[C@@H]3O[C@H](CO)[C@@H](O)[C@H](O)[C@H]3O)C12` (stereo partly drawn) it was “inactive”; in that of `Cc1ccc(S(=O)(=O)Cc2nc(-c3ccc(C(=O)NCc4cccnc4)cc3)oc2C)cc1`, 58 nM (active); in that of `CCC1C(=O)N(C)c2cnc(Nc3ccc(C(=O)NC4CCC(N5CCN(CC6CC6)CC5)CC4)cc3OC)nc2N1C(C)C` (stereo not drawn), 291 nM (active).
On to `c1ccc(-c2csc(N3CCOCC3)n2)cc1`, for which the Potency entry is “inactive”.
Still for that read-out and setting: then `C/C=C(/COC(=O)/C(C)=C/C)C(=O)OC(CC)c1ccc(OC)c(OC)c1` (stereo not drawn), with “inactive”; and `C=C[C@H]1[C@H](O[C@@H]2O[C@H](CO)[C@@H](O)[C@H](O)[C@H]2O)OC=C(C(=O)OC)[C@H]1C/C=C(/C=O)[C@@H]1C(C(=O)OC)=CO[C@@H](O[C@@H]2O[C@H](CO)[C@@H](O)[C@H](O)[C@H]2O)[C@@H]1C=C`, with “inactive”.
Same read-out and setting: then `COC(=O)c1cc(OC)c(O[C@@H]2O[C@@H](C)[C@H](O)[C@@H](O)[C@H]2O)c(OC)c1`, with “inactive”; and `COC(=O)Cc1cc2c(c([N+](=O)[O-])c1)N(C(=O)CC[C@H](N)C(=O)O)CC2`, with “inactive”.
Take `Cn1c(=O)cc(N2CCCC(N)C2)n(Cc2cc(F)ccc2C#N)c1=O` (stereo not drawn): the Potency result is “inactive”.
Still for that read-out and setting: in the case of `Cc1cccc(Oc2cnc(=O)[nH]c2)c1` it was “inactive”.
The same measure, in the same setting: then `C=CC/C=C\C/C=C\CCCCCCCc1cccc(O)c1C(=O)O`, with “inactive”; and `C[C@@]12CC[C@@H]3[C@@](CC[C@H]4[C@@]3(C)CCC[C@@]4(C)C(=O)O)(CC1=O)C2`, with “inactive”.
On the same count and under the same terms, then `C=CC1C(OC2OC(CO)C(O)C(O)C2O)OC=C2C(=O)N3C(C(=O)O)Cc4c([nH]c5ccccc45)C3CC21` (stereo not drawn), with “inactive”; and `COc1cc(O)cc(C)c1C(=O)OC1C(CO)OC(OC2C(O)C(O)C(O)C(O)C2O)C(O)C1O` (stereo not drawn), with “inactive”; and `O=C(O)CC1CCC(c2ccc(-c3ccc4nc(C(=O)NCc5ccc(OC(F)(F)F)cc5)cn4c3)cc2)CC1` (stereo not drawn), with “inactive”.
Turning to `OCC1OC(Oc2cc(O)cc(/C=C/c3ccc(O)cc3)c2)C(O)C(O)C1O` (stereo not drawn), the Potency result is “inactive”.
On the same count and under the same terms, then `C[C@@H]1CCC/C=C/[C@H]2CC(=O)C[C@@H]2[C@@H](O)/C=C/C(=O)O1`, with “inactive”; and `CC1CCCCN1S(=O)(=O)c1ccc(N2CCCC2=O)cc1` (stereo not drawn), with “inactive”.
Take `CNCc1ccc(-c2cc(-c3nc(-c4ccc(S(=O)(=O)C(C)C)cc4)cnc3N)on2)cc1`: the Potency was 1300 nM (active).
With `C(#Cc1nc2ncccc2nc1OCCN1CCCC1)c1ccccc1`, the Potency is 6510 nM (active).
As for `NC[C@@](O)(c1ccc(Cl)cc1)c1ccc(-c2cn[nH]c2)cc1`, the Potency was 9200 nM (active).
